Molecules are shown by their SMILES. About 2,000 (0.91%) of roughly 220,000 compounds were called active. Roughly 2% stayed inconclusive and do not appear here. Only a sample is shown. Measured potencies and affinities stand elsewhere. Values without a mark were called inactive. No stated cut-off is given here; in the data, inconclusive means inhibition above about 80% without an active follow-up result; inactive means below that; test concentration not stated here.

As a reminder, the inhibition is the change of the read-out against control, counted positive when it falls.

A short description of this test: M. tuberculosis H37Rv growth inhibitors, H37Rv strain (AID 1626).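 Further: bacteria incubated seven days before Alamar blue readout; 0% = bacteria only wells and 100% = bacteria with antibiotic wells.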 Conditions: hits give high values, concentration not given here.
`COC(=O)c1cccc(NC(=O)CCCOc2cccc(C)c2)c1`: the inhibition was -9.57%.
Next, `O=C(CCCCCNC(=S)Nc1ccccc1)C[N+](=O)[O-]`: -1.95%; `Cc1c(-c2ccccc2)[nH]n2c(=O)c3c(nc12)CCCC3`: 6.84%; `Cc1[nH]n2c(=O)c3c(nc2c1-c1ccccc1)CCC3`: 3.85%.
For `CN(C)c1cc(-c2cccc([N+](=O)[O-])c2)oc(=O)c1Cl` the value was 1.64%.
For `Cc1ccc(C(=O)N[C@@H](C)CN2C3=NC[C@H](Cc4ccccc4)N3C[C@H]2Cc2ccc(O)cc2)cc1Br` the value was 21.4%; for `Cc1ccc(C(=O)NCCN2C3=NC[C@@H](Cc4ccccc4)N3C[C@H]2Cc2ccc(O)cc2)cc1Br`, 40.7%; for `COc1ccc(C[C@@H]2CN3C(=NC[C@@H]3C)N2C[C@H](C)NC(=O)c2ccc(C)c(Br)c2)cc1`, 8.27%.
Regarding `Cc1ccc(C(=O)NCCN2C3=NC[C@H](Cc4ccc(O)cc4)N3C[C@H]2Cc2ccc(O)cc2)cc1Br`, the inhibition was 13.6%.
Next, `Cc1cc(=O)oc(C)c1C(=O)Nc1cccc(F)c1`: -6.13%; `CNC(=S)Nc1cccc(C(C)=O)c1`: -3.56%.
Turning to `Cc1ccc(N=C2NC(=O)/C(=C/c3cccnc3)S2)c(C)c1`, the inhibition was 20.4%.
For the compound `COCCCn1c(SCc2ccc(OC)cc2)nc2cc(OC)c(OC)cc2c1=N`, the inhibition is 1.79%.
With `COc1cc2nc(SCc3ccc(F)cc3)n(Cc3cccs3)c(=N)c2cc1OC`, the inhibition is 8.63%.
Next, `COc1cc2nc(SCc3ccc(Cl)cc3Cl)n(Cc3cccs3)c(=N)c2cc1OC`: 11.9%; `COc1ccc(-c2nc(Cn3c(SCc4cccc(F)c4)nc4ccncc43)c(C)o2)cc1OC`: 55.2%.
For `COc1ccc(-c2nc(Cn3c(SCc4ccc(F)cc4)nc4ccncc43)c(C)o2)cc1OC` the value was 67.8%; for `COCCCn1c(SCc2ccccc2)nc2cc(OC)c(OC)cc2c1=N`, 0.99%; for `COc1cc2nc(SCc3ccc(C(F)(F)F)cc3)n(Cc3cccs3)c(=N)c2cc1OC`, -5.09%.
For `COCCCn1c(SCc2cccc(OC)c2)nc2cc(OC)c(OC)cc2c1=N` the value was 6.91%.
Regarding `O=C(C(=O)N1CCc2ccccc2C1)c1cn(CC(=O)N2CCOCC2)c2ccccc12`, the inhibition is -0.84%.
Next, `CCOC(=O)/C=C(\C)N1N=C(c2ccccc2)CC1c1ccccc1` (stereo not given): 33.1%.
`C=CCOc1ccccc1CNCCc1ccc(S(N)(=O)=O)cc1`: the inhibition is 0.31%.
Next, `CCOC(=O)c1cccc(NC(=S)NCc2ccc(C)cc2)c1`: 2.33%; `COCCNC(=O)c1cccc(C)c1[N+](=O)[O-]`: 3.44%.
With `CC1CC1C(=O)OCC(=O)Nc1cccc(S(=O)(=O)NC2=NCCCCC2)c1` (stereo not given), the inhibition is -7.4%.
Next, `COc1ccc(CCNC(=O)C2CC3Cn4c(nc5ccccc54)C3N2Cc2ccccc2)cc1` (stereo not given): -0.23%; `Cc1ccc(S(=O)(=O)CCC(=O)OCC(=O)N2CC(=O)Nc3ccccc32)cc1`: -1.54%; `COc1ccc(-n2c(SCC(=O)Nc3cc(C(=O)O)ccc3C)nc3ccccc3c2=O)cc1Cl`: -8.45%.
For `CN1/C(=C\C(=O)c2cncc(Br)c2)C(C)(C)c2ccccc21` the value was 25.1%; for `CN1/C(=C\C(=O)c2cccnc2)C(C)(C)c2ccccc21`, -3.35%; for `Cc1ccc2cc3cc(C(=O)N4CCC5(CC4)OCCO5)oc3nc2c1`, -1.4%.
For `COc1ccc2nc3oc(C(=O)N4CCC5(CC4)OCCO5)cc3cc2c1` the value was 5.85%; for `CCN(C(=O)CSc1cc(C)c2cccc(C)c2n1)C1CCS(=O)(=O)C1` (stereo not given), 1.8%.
On to `O=C(CCC1CCCN(C(=O)CC2=CCCCC2)C1)N1CCN(c2ccccn2)CC1` (stereo not given), for which the inhibition was 8.51%.
For `CCSc1nnc([C@H](Cc2ccccc2)NC(=O)OC(C)(C)C)o1` the value was 14.6%; for `COc1ccc(CCNC(=O)NC23CC4CC(CC(C4)C2)C3)cc1OC`, -2.6%.
For `O=C(NCCCO)NC12CC3CC(CC(C3)C1)C2` the value was 1.78%.
Next, `NS(=O)(=O)c1ccc(CCNC(=O)NC23CC4CC(CC(C4)C2)C3)cc1`: 3.03%; `O=C(NCCC1=CCCCC1)NC1CCCCC1`: -1.65%; `CCOC(=O)c1cc(-c2ccccc2)nn1-c1ccccn1`: -4.13%.
As for `C#CCOCCOCCOCCNc1nc(N2CCOCC2)nc(N2CCN(C(=O)Cn3cc(CCCN=C(N)N)nn3)CC2)n1`, the inhibition is -13.8%.
As for `CCN(CC)C(=O)c1cc2c(=O)c3cc(F)ccc3oc2nc1C`, the inhibition is 1.36%.
For `Cc1ccc(Nc2nc3ccccc3n3nnnc23)cc1` the value was -0.03%; for `CCCCC(=O)c1ccc(O)cc1O`, 77%; for `CCCCCCCC(=O)N/N=C(\C)c1ccc(O)cc1O`, 11.6%.
Next, `O=C(CCO)c1ccc(O)cc1`: 12.1%; `CCC(=O)c1ccc(O)cc1`: 14.2%; `O=C(NCc1ccc(Cl)cc1)c1noc2c1CCCCC2`: 4.19%.
For `COc1ccc(NC2=CC(=O)CC(c3ccccc3)C2)cc1` (stereo not given) the value was -3.06%.
`O=C(O)CC(CC(=O)Nc1ccc(F)c(Cl)c1)c1ccc(Cl)cc1Cl` (stereo not given): the inhibition is -8.97%.
For `NNC(=O)C(Cc1ccccc1)NC(=O)OCc1ccccc1` (stereo not given) the value was 3.92%.
`Clc1ccc(C2=NCCN2)cc1`: the inhibition is 4.97%.
For `O=C(Nc1ccc(Cl)c(Cl)c1)c1ccc(Cl)c(Cl)c1` the value was 2.4%; for `CCCN1C(=O)c2cc(C(=O)NCc3cccs3)ccc2C1O` (stereo not given), -13.3%; for `O=C(Nc1ccc(F)c(Cl)c1)C1CC(=O)n2c(nc3ccccc32)N1` (stereo not given), -5.64%.
Next, `Cc1ccc(/C=N/N2CCN(c3ccccc3)CC2)cc1`: -2.14%; `O=c1cc(-c2cccs2)oc2ccc(Cl)cc12`: -2.31%.
In the case of `O=c1c(O)c(-c2cccs2)oc2ccccc12`, the inhibition was -4%.
Turning to `Cc1cc(C(=O)NNS(=O)(=O)c2cccc(Cl)c2)nn1C(C)(C)C`, the inhibition was 2.6%.

For the origin of these results see PubChem BioAssay AID1626 (SRMLSC, 2009).
